{
  "source": "PubChem BioAssay (NCI)",
  "note": "The panel holds about 83,000 compounds, 20% with a hit somewhere; the sample as a whole holds those more often.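 In brief: 96-well plates, 48 h treatment, single concentration, percent growth endpoint.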 The source made the active and inactive calls.",
  "data": [
    {"test_system": "SK-MEL-5 melanoma", "assay": "NCI-60 one-dose screen, 48 h (100 = growth as untreated, 0 = no growth, -100 = all killed)", "details": "10 µM unless noted", "protocol": "Growth inhibition of the SK-MEL-5 human tumor cell line is measured as a screen for anti-cancer activity. Cells are grown in 96 well plates and exposed to the test compound for 48 hours. Compounds are tested at a single concentration, which is 10^-5 M for most compounds. The reported endpoint is percent growth (GI% or GIPRCNT), where numbers from 0 - 100% represent growth inhibition, and numbers from -100% - 0 represent cell death. For example, a value of 40 represents 60% growth inhibition. A value of 0 means no net growth occurred over the course of the experiment. A value of -40 indicates 40% of cells at the beginning of the experiment died by the end of the experiment. A value of -100 means all cells are dead at the end of the experiment.\nNCI-60 Human Tumor Cell Lines Screen was performed using the standard one-dose NCI protocol, which is described in more detail at https://dtp.cancer.gov/discovery_development/nci-60/default.htm.\nCompounds with GIPRCNT values below 10 were considered active. Activity score was based on GIPRCNT using the following formula: […]\nScore is 0 for GIPRCNT values of 100 or above, 50 for GIPRCNT values of 0, and 100 for GIPRCNT values of -100.", "values": [
      {"smiles": "CCN(CC)CCCC(C)Nc1c2ccc(Cl)cc2nc2cc(OC)c(OC)cc12", "note": "(stereo not given)", "growth": "45.3% (inactive)"},
      {"smiles": "CC1=C(C#N)C(=O)NC(C)C1", "note": "(stereo not given)", "growth": "105% (inactive)"},
      {"smiles": "COc1ccc(-c2[nH]nc(N)c2-c2cc(OC)c3c(c2)OCO3)cc1", "growth": "54.2% (inactive)"},
      {"smiles": "Brc1cccc(-c2cc(-c3ccc4c(c3)OCCCO4)[nH]n2)c1", "growth": "39.1% [25 µM] (inactive)"},
      {"smiles": "O=C(c1ccccc1)c1c(/C=C/c2ccccc2)c2ccccc2[nH]c1=O", "growth": "96.4% (inactive)"},
      {"smiles": "COc1ccc2cc(-c3ccc(-c4ccc(C(=N)N)cc4)s3)ccc2c1", "growth": "94.8% (inactive)"},
      {"smiles": "Cc1ccc(N2CCN(C(C)C(N)=O)CC2)cc1", "note": "(stereo not given)", "growth": "110% (inactive)"},
      {"smiles": "O=C1CS/C(=N\\Nc2cc(=O)[nH]c3ccccc23)N1c1ccccc1", "growth": "96.2% (inactive)"},
      {"smiles": "O=C(c1ccccc1)C1OC1c1ccc([N+](=O)[O-])cc1", "note": "(stereo not given)", "growth": "52.7% (inactive)"},
      {"smiles": "O=[N+]([O-])c1cc(Cl)c2[nH]c3c(Cl)cc([N+](=O)[O-])cc3c2c1", "growth": "-60.7% (active)"},
      {"smiles": "Cc1ccc(NS(=O)(=O)c2cc(C)ccc2C)cc1", "growth": "30.3% (inactive)"},
      {"smiles": "Brc1cccc(-c2cc(-c3ccc4nccnc4c3)[nH]n2)c1", "growth": "20.9% [25 µM] (inactive)"},
      {"smiles": "CCCCCCCCCCCCCCCCNC(=O)OC(C)C", "growth": "91% (inactive)"},
      {"smiles": "Cc1ccc(S(=O)(=O)C2=C3C(=C(c4ccccc4)c4ccccc43)CN(S(=O)(=O)c3ccc(C)cc3)C2)cc1", "growth": "81.9% (inactive)"},
      {"smiles": "COC(=O)[C@]12CC[C@@H](C)[C@H](C)[C@@H]1C1=CC[C@@H]3[C@@]4(C)C(C=O)=C[C@@](C)(COC(=O)c5ccco5)[C@@H]4[C@H](O)C[C@@]3(C)[C@]1(C)CC2", "growth": "-94.9% (active)"},
      {"smiles": "CN(C)c1oc(C2OC2c2ccccc2)nc1C#N", "note": "(stereo not given)", "growth": "102% (inactive)"},
      {"smiles": "OB(O)c1cccc(-c2nc3ccc4[nH]ncc4c3c3c2CCCC3)c1F", "growth": "79.5% (inactive)"},
      {"smiles": "COc1ccc(-c2c(N)n[nH]c2-c2cc3c(c(OC)c2OC)OCO3)cc1", "growth": "110% (inactive)"},
      {"smiles": "CC(C)(C)n1cc(-c2ccnc(NCCCNS(=O)(=O)c3ccc(Cl)cc3)c2)c(-c2cccc(O)c2)n1", "growth": "-87.8% (active)"},
      {"smiles": "O=C(NS(=O)(=O)c1ccccc1)n1cc(-c2ccncc2)c(-c2ccc(Cl)c(O)c2)n1", "growth": "100% (inactive)"},
      {"smiles": "Cc1c(C(=N)C(C#N)C#N)c(=N)oc2c1ccc1ccccc12", "growth": "83.7% (inactive)"},
      {"smiles": "COc1cc(-c2nn(-c3cccc(NC(=O)Nc4cccc(C(F)(F)F)c4)c3)cc2-c2ccncc2)ccc1Cl", "growth": "-97.8% (active)"},
      {"smiles": "Cn1cc(-c2cnc3ccc(NC(=O)Nc4ccc(F)c(Br)c4)cc3n2)cn1", "growth": "-9.12% (active)"},
      {"smiles": "CC(C)(C)c1[nH]nc2c1C(c1cc3ccccc3[nH]c1=O)Nc1cc(C(=O)Nc3ccc(Cl)cc3)ccc1N2", "note": "(stereo not given)", "growth": "70.2% (inactive)"},
      {"smiles": "O=c1ccn(C2CC(O)C(O)C(CO)O2)c(=O)[nH]1", "note": "(stereo not given)", "growth": "137% (inactive)"},
      {"smiles": "COc1cc(C2CC(c3ccc4c(c3)OCO4)=NN2C=O)cc(OC)c1OC", "note": "(stereo not given)", "growth": "17.2% (inactive)"},
      {"smiles": "O=C(Nc1cccc(-n2cc(-c3ccncc3)c(-c3ccc(Cl)c(O)c3)n2)c1)c1ccc(N2CCOCC2)c(C(F)(F)F)c1", "growth": "50.8% (inactive)"},
      {"smiles": "O=C1c2c(Cl)c(Cl)c(Cl)c(Cl)c2C(=O)C2(Cl)CC=CCC12Cl", "note": "(stereo not given)", "growth": "57.3% (inactive)"},
      {"smiles": "COc1ccc(Nc2nn3c(-c4ccccc4)cc(-c4ccccc4)nc3c2C(N)=O)c(OC)c1", "growth": "55.9% (inactive)"},
      {"smiles": "CNC(=S)NNC(=O)C1CC1", "growth": "105% (inactive)"},
      {"smiles": "Cc1ccc(S(=O)(=O)NC(=O)n2cc(-c3ccncc3)c(-c3ccc(Cl)c(O)c3)n2)cc1", "growth": "100% (inactive)"},
      {"smiles": "O=C1c2ccccc2-c2ccccc2C1(Cl)Cl", "growth": "-95.5% (active)"},
      {"smiles": "Cn1ccc(Nc2nccc(Oc3ccc(C(=O)Nc4cccc(F)c4)c(Cl)c3)n2)c1", "growth": "39.5% (inactive)"},
      {"smiles": "CC(C)(C)OC(=O)NCCc1ccc(N=C=S)cc1", "growth": "86.1% (inactive)"},
      {"smiles": "O=C(O)C1CCCCN1c1nc(Cl)nc(Cl)n1", "note": "(stereo not given)", "growth": "97.3% (inactive)"},
      {"smiles": "COc1ccc(C2C=C(c3ccc(OC)c(OC)c3)N=C3SC=C(C)N32)c(Br)c1", "note": "(stereo not given)", "growth": "100% (inactive)"},
      {"smiles": "COc1cc(-c2nn(-c3cccc(NC(=O)Nc4ccc(Cl)c(C(F)(F)F)c4)c3)cc2-c2ccncc2)ccc1Cl", "growth": "-65.3% (active)"},
      {"smiles": "COc1ccc(-c2nc(N3CCCC3=O)sc2Br)cc1OC", "growth": "89.8% (inactive)"},
      {"smiles": "Nc1nc(=O)c2ccccc2s1", "growth": "116% (inactive)"},
      {"smiles": "O=c1[nH]c2ccc(Br)cc2c2c1C(c1ccc(Cl)cc1)c1c(ncn3nc(-c4ccco4)nc13)O2", "note": "(stereo not given)", "growth": "67.4% (inactive)"}
    ]}
  ]
}
